Measurements reported in the supplement of paper PMC6555819.

Each sequence was assayed on PPARg DBDmut:RXRa IVT, anti-PPARg (DBD mutation: PPARg1 K132A/R137A, NR concentration 270 nM, RXRa partner concentration 90 nM) (assay: PBM binding z-score (relative to random genomic background probes); higher = stronger binding; sequences stand for … in GC…GCGATTGACAGCGTAGAATGAAGG).
How it was run: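 Custom Agilent 4×180K protein-binding microarrays carried double-stranded probes. Their 34-nt variable regions held direct-repeat seeds, single-nucleotide variants, half-site ablations and random human genomic background sequences. Arrays were incubated 1 h with ligand-free nuclear receptor dimers in PBS pH 7.4, 2% milk, 0.02% Triton X-100, 1 mM DTT, 0.2 mg/mL BSA and 0.4 mg/ml salmon testes DNA. Antibodies against each partner (one per run) detected binding, and scanned fluorescence was regression-normalized. Binding z-scores use random background probes as reference.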

In order of falling PBM binding z-score:
1. CAAACTAGGTCACCGGAACGTCAAAGTCCGCATG  3.6
2. TATACAGGGTCAAAGGACAGAGTACGAATGTCGA  3.23
3. TCTACTAGGTCAGTTGGTCAGCTAACGAGCTGCC  1.78
4. TCATATAGGTAATACAGGTGGAAGTCGGCATCTA  1.36
5. ACAATGAGGTTATACGTAGATCAGGGAAGAAAGT  1.33
6. TCTTGTACATCAACAGGAGGTTAAGAAAGATCGA  1.32
7. GCATATAGGTAATACAAGTTGAAAGTCCGATTGT  1.06
8. TCTTGTAGATCAACAGGAGGTTATGAAAGATCGA  0.881
9. ATCTCCAGGTAACCAAGTTCAGTGAATGCCGAAC  0.875
10. ATCTCTAGTTAAAAGTTCAGTGAATCCCGAGGAT  0.853
11. ATCTCTAGGTAACCAAGTTAAGTGAATGCCGAAC  0.758
12. TAGCCTAGGTCATGGGCCAATATACCACGCGAAC  0.749
13. TCTATTAGTTGAAGCGCAACCGACGAGTCCGTTT  0.484
14. CCTATTAGTTGACTATAAGGGCAACCGAAGCTCG  0.358
15. GCTATTAGTTGAAAGGGCCACCGAATGATTCTCG  0.0939
16. ATACCAAGGAGATCGTGAGGTCGTTGATACTAAC  -0.211
17. GCGACTGGGGCAAAGCAGGTTACCCTAAGGTTGG  -0.575
18. CCTCGGAGGACAACAAGAGGTCAGAGCTGCCAGA  -1.24
